Screens (PubChem)
Env fusion inh: inhibitors of HIV-1 Env-driven cell-cell fusion, primary screen, HeLa-JRFL effector, CEM21 target cells, luciferase | inhibition, % at 12.3 µM | 360,000 compounds, 1.1% hits;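 active means mean replicate inhibition score of at least 50 and every replicate individually at or above 50; inconclusive means only one of the two criteria met; inactive means mean below 50 and not all replicates reaching 50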
INS-1E GSIS act: GLuc luminescence reporter in INS-1E cells, primary screen for activators of glucose-dependent secretion of insulin; activation, % at 16.6 µM; 370,000 compounds, 0.61% hits; INS-1E GLuc reporter insulin secretion, 2-3 h; AID 743287, 2014;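 active means lowest replicate activation of at least 40%, so every replicate reaches that level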
MITF act: activators of MITF-driven TRPM1 promoter reporter, primary screen, cell-based, SK-MEL-5, luciferase, single point. SK-MEL-5 TRPM1-promoter luciferase, 24 h; % of positive control, neutral wells = 0. activation, % at 12.5 µM. 300,000 compounds, 0.75% hits;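 active means mean activation of at least 80% with every replicate also reaching 80%; inconclusive means mean reaches 80% but some replicate falls short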
Wnt act: Wnt/beta-catenin pathway activators, primary screen, cell-based, plate reader, single point. Wnt/beta-catenin reporter cell assay, activator. activation, % at 9.35 µM. 300,000 compounds, 1.2% hits. AID 743398, 2014; in the data active means activation above about 30%, passing the limit was not always enough; inconclusive means no clear call, values can overlap the other calls
CFTR F508del cor: F508del CFTR correction, initial screen, CFBE line, single point; CFBE cells, YFP halide quenching; stimulated with forskolin plus potentiator P3; % fluorescence drop versus neutral controls; activity (quench increase), % at 7.58 µM; 350,000 compounds, 0.36% hits; AID 720511, 2013;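 active means mean added fluorescence quench of at least 8% versus neutral control, with both replicates also reaching 8%; inconclusive means only one of the mean or replicate conditions met; inactive means mean below 8% and not both replicates reaching 8%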;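 further: cells transiently co-express mutant CFTR-F508del with the halide-sensitive YFP; corrector assay measuring rescue of mutant channel to the surface after 24 h compound exposure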
A number is an active result; - = inactive; ? = inconclusive; . = no result shown; ! = not active in a repeat. This is a sample that favours compounds with a hit; in the whole collection about 2.7% have one here.

SMILES	Env fusion inh	INS-1E GSIS act	MITF act	Wnt act	CFTR F508del cor
O=C(NCCN1CCOCC1)c1ccc(/C=C2\Sc3ccccc3N(Cc3ccccc3F)C2=O)cc1	-	-	-	-	-
CCOC(=O)/C(=C/C=C1\Sc2cc(C)c(C)cc2N1CC)C(C)=O	-	-	-	-	39
COc1cc(-c2noc(C)c2C#Cc2ccccn2)cc(OC)c1OC	-	-	-	-	10.0
COc1cc(Cl)ccc1OCc1cc(C(=O)NC(C)Cc2cnccn2)no1 (stereo not drawn)	-	-	88	47	-
Cc1nc(NC(C)C)c2cnn(CCc3ccccc3)c2n1	.	-	98	.	.
O=C(NCCC1=CCCCC1)C(=O)NCC(c1ccco1)N1CCN(c2ccccc2)CC1 (stereo not drawn)	-	125.9	-	.	.
O=C(O)c1ccc(-c2noc(-c3cccc(F)c3)n2)cc1	-	-	-	45	-
COC(=O)CN1C(c2ccc(Cl)cc2)=Nc2ccc(Cl)cc2C1c1ccccc1 (stereo not drawn)	80	-	-	.	.
CCCOc1ccc(/C=N/Nc2ccccc2[N+](=O)[O-])c(O)c1	-	.	-	-	.
CN(C)CC(=O)Nc1ccc2c(c1)[C@@H]1C[C@@H](CC(=O)N3CCCCC3)O[C@H](CO)[C@@H]1O2	-	-	.	.	-
Cc1ccc(S(=O)(=O)Nc2ccc3c(c2)C(=O)N([C@@H](C)CO)C[C@H](C)[C@@H](CN(C)Cc2ccc(C(=O)O)cc2)O3)cc1	-	-	.	.	-
CC(C)(C)NC(=O)C(c1cc2ccccc2o1)n1c(-c2ccc(-c3ccccc3)cc2)nc2ccccc21 (stereo not drawn)	-	-	.	51	-
Oc1ccccc1-c1nnc(COc2ccc(Cl)cc2Cl)o1	-	-	96.0	?	-
CCC(=O)N[C@@H]1CC[C@@H](CC(=O)NCc2ccc(OC)cc2)O[C@@H]1CO	-	-	.	.	-
CN(C(=O)OC(C)(C)C)c1ccc(-c2nc3ccccc3s2)cc1	57	-	-	-	-
Fc1ccc(-c2ccc(C3[C@@H]4CN(Cc5ccccc5)C[C@H]3N4)cc2)cc1 (stereo partly drawn)	.	75!	.	.	-
CC(=O)N1c2ccc(S(=O)(=O)N3CCCC3C(=O)Nc3cccc(F)c3)cc2CC1C (stereo not drawn)	-	-	-	-	-
CN(C(=O)CSc1nc(O)cc(=O)n1-c1ccccc1F)c1ccccc1	65	-	-	-	-
CCCC(=O)Nc1ccc2c(c1)C(=O)N(C)[C@@H]1CC[C@H](CC(=O)NCCc3ccccc3)O[C@@H]1CO2	.	-	.	.	-
O=C(Cc1ccc(F)cc1)NC(Cc1c[nH]c2ccccc12)C(=O)O (stereo not drawn)	-	-	-	-	-
CCOc1ccc2ccc(OCC)c(/C=N/n3cnnc3)c2c1	-	40	-	-	-
Cc1noc(C)c1NC(=O)Nc1ccc2c(c1)C(=O)N([C@H](C)CO)C[C@H](C)[C@@H](CN(C)C(=O)Nc1ccccc1)OCCCC[C@@H](C)O2	-	-	.	.	-
COc1ccc(-c2ccc3n(c2=O)C[C@@H]2[C@@H](CO)[C@H](C(=O)Nc4ccccc4)N(C)[C@H]32)cc1	.	-	.	.	-
Cc1c(P(=S)(c2ccccc2)c2ccccc2)[n+]2ccccc2n1C/C=C/c1ccccc1	-	243	.	-	-
COc1nc(Nc2ccccc2)nc(OC)n1	-	41	.	-	-
SMILES	Env fusion inh	INS-1E GSIS act	MITF act	Wnt act	CFTR F508del cor
CCCC(=O)N(C)c1nnc(-c2ccc(OC)cc2)s1	-	.	-	34	.
COc1ccc2c3c(n(C)c2c1)[C@H](CO)N(C(=O)C1CCCC1)CC31CN(C)C1	.	-	.	.	-
COc1ccc2c3c(n(C)c2c1)[C@H](CO)NCC31CN(Cc2cc(-c3ccccc3)on2)C1	.	-	.	.	-
O=C(/C=C/Nc1ccc(Br)cn1)c1cccc(OC(F)F)c1	.	.	93.4	-	-
Cc1ccc(S(=O)(=O)Nc2ccc3c(c2)CC(=O)N([C@@H](C)CO)C[C@H](C)[C@H](CN(C)C(=O)Nc2cccc4ccccc24)O3)cc1	-	-	.	.	-
c1ccc2nc(-c3ccc(-n4ccnc4)cc3)ccc2c1	-	-	-	49	-
Cc1ccc(S(=O)(=O)N(C)C[C@@H]2Oc3ccc(NS(=O)(=O)c4cn(C)cn4)cc3CC(=O)N([C@H](C)CO)C[C@@H]2C)cc1	-	-	.	.	-
Cc1ccc(S(=O)(=O)N(C)C[C@@H]2Oc3ccc(NC(=O)Nc4ccc(F)cc4)cc3CC(=O)N([C@@H](C)CO)C[C@H]2C)cc1	-	-	.	.	-
O=C(O)C(=O)Nc1nc(-c2ccc3c(c2)OCCO3)cs1	-	-	-	-	-
C=C(C)CN1CCN(c2ccc(N3C(=O)CCCC3=O)cc2[N+](=O)[O-])CC1	-	50	-	-	-
COc1cccc2c1C(=O)c1c(O)c3c(c(O)c1C2=O)C[C@@](O)(C(=O)CO)C[C@@H]3O[C@H]1C[C@H](N)[C@@H](O)[C@H](C)O1	.	.	-	.	.
COc1ccc(N2CCn3c2nc2c3c(=O)n(CCCc3ccccc3)c(=O)n2C)c(OC)c1	73	.	.	-	.
Cc1nc(N2CCN(c3ccccc3)CC2)nc2c1C(=O)CC(c1ccccc1)C2 (stereo not drawn)	64.5	.	-	-	.
CC1CCC2(CC1)NC(=O)N(Cc1cccc(C(F)(F)F)c1)C2=O (stereo not drawn)	-	-	-	92.0	-
O=C(NCC1CC1)[C@@H]1[C@@H](CO)[C@@H]2Cn3c(cccc3=O)[C@H]1N2C(=O)c1cccnc1	.	-	.	.	-
CCNCc1ccccc1OCc1ccccc1	-	-	-	-	-
CC(=O)Nc1ccc2c(c1)C(=O)N(C)[C@H]1CC[C@@H](CC(=O)NCc3ccccc3)O[C@@H]1CO2	-	-	.	.	-
CCOC(=O)c1c(C)[nH]c(C(=O)N/N=C\c2ccccc2O)c1C	.	-	-	-	21
CCC(C)Nc1nc(N)c([N+](=O)[O-])c(NCCO)n1 (stereo not drawn)	-	71	.	-	-
COc1ccc(F)cc1C(=O)C1CCCN(C(=O)c2ccc(C(C)=O)s2)C1 (stereo not drawn)	-	76	-	-	-
CN1C(=O)c2cc(NC(=O)c3cccs3)ccc2OC[C@@H]2O[C@@H](CC(=O)O)CC[C@H]21	.	-	.	.	-
Cc1noc(C)c1NC(=O)N(C)C[C@H]1OCCCC[C@H](C)Oc2ccc(NS(C)(=O)=O)cc2C(=O)N([C@@H](C)CO)C[C@H]1C	-	-	.	.	-
COC(=O)c1c(C)[nH]c(C(=O)C(C)OC(=O)C2CC(=O)N(CCc3ccccc3)C2)c1C (stereo not drawn)	-	.	-	50	-
C[C@@H]1CCCCO[C@H](CN(C)Cc2ccncc2)[C@H](C)CN([C@H](C)CO)C(=O)c2cc(NS(=O)(=O)c3ccc(F)cc3)ccc2O1	-	-	.	.	-
Cc1noc(C)c1/C=N/Nc1ccccn1	-	-	-	-	-
SMILES	Env fusion inh	INS-1E GSIS act	MITF act	Wnt act	CFTR F508del cor
COc1ccc(N2C(=O)N3[C@H](c4ccc(Cl)cc4)[C@@H]4C(=O)N(C5CCCCC5)C(=O)[C@@H]4[C@]3(C)C2=O)cc1	85	-	-	-	-
COc1ccc(Cl)cc1NC(=O)CN(C)CC(=O)Nc1ccccc1-c1ccccc1	63	-	-	-	-
CC(=O)Nc1cnc(-c2ccc3c(c2)OCO3)cn1	-	.	.	40	-
COc1ccc(-c2nc(C#N)c(NCCc3ccccc3)o2)cc1OC	.	.	-	.	.
Cc1cc(/C=C(\C#N)C(=O)NCc2ccco2)c(C)n1-c1cccnc1	-	-	-	-	-
C[C@@H]1CN([C@H](C)CO)C(=O)Cc2cc(NC(=O)CCC(F)(F)F)ccc2O[C@H]1CN(C)S(=O)(=O)c1ccc(Cl)cc1	-	-	.	.	-
CCN1CCN(CCNC(=O)c2ccc3c(c2)N(Cc2ccc(F)cc2)C(=O)/C(=C/c2ccccc2)S3)CC1	-	102.3	-	-	-
CN1CCN(C(=O)C[C@@H]2C[C@@H]3c4cc(NC(=O)Nc5ccc(F)cc5)ccc4O[C@@H]3[C@@H](CO)O2)CC1	.	-	.	.	-
